The list is not random: actives were taken first. Their share in the collection is about 10%.
FLuc inh = blocks purified firefly luciferase enzyme activity; P08659; purified P. pyralis luciferase, luminescence, biochemical; Potency, µM (highest dose often 115 µM), usual class: inhibitors; actives 2.5% (n = 76,000); note: nearly all actives have a fitted effect of over 65% in size
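Luminescence read by CCD imager after adding enzyme (10nM final) to wells holding compound, titrated in qHTS. Substrates 10uM each D-luciferin and ATP; buffer 50mM Tris acetate pH 7.5, 10mM Mg acetate, Tween-20, BSA.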
GPT2 inh = GPT2 alanine aminotransferase inhibition. Q8TD30. Recombinant GPT2, coupled pyruvate oxidase/HRP Amplex Red fluorescence. Potency, µM (titrated, usually from 57.7 µM), for inactives: top-dose activity change, negative = inhibition, hits mostly inhibitors. actives 0.25% (n = 100,000); note: nearly all actives have a fitted effect of over 60% in size
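Inhibition is scored from Amplex Red fluorescence generated when pyruvate oxidase and HRP act on pyruvate released by GPT2. Reactions contain 10ng/uL enzyme, 250uM a-KG and 2mM L-alanine and run 30 min at room temperature.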
HEK cytotox = HEK 293 cell cytotoxicity; HEK 293 viability, ATP luminescence (CellTiter-Glo), 48-72 h; Potency, µM (doses to about 115 µM), without a hit: at the top dose activity change, negative = cytotoxicity, hits mostly inhibitors; actives 6.6% (n = 94,000); AID 1345083; note: nearly all actives have a fitted effect of over 60% in size
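Read-out: CellTiter-Glo ATP luminescence. Cells: HEK 293, 250 cells/well. Exposure: 48 or 72 hr, 37 degree Celsius.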
NIH3T3 tox = NIH 3T3 cell cytotoxicity; NIH 3T3 viability, CellTiter-Glo ATP luminescence, 48-72 h; actives 4.3% (n = 94,000); Potency, µM (top dose mostly 96.7 µM), for inactives: at the highest dose activity change, negative = cytotoxicity, usual class: inhibitors; AID 1345082; note: nearly all actives have a fitted effect of over 55% in size
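Cytotoxicity was measured by CellTiter-Glo ATP luminescence after 48 or 72 h compound exposure at 37 °C. Mouse NIH 3T3 fibroblasts were seeded at 400 cells/well and dosed by 23 nL pin transfer.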
hNpr1 antagonist = human Npr1 receptor antagonism. actives 1.6% (n = 76,000). AID 1347048. Potency, µM (top dose mostly 46.3 µM), for the others: top-dose activity change, negative = inhibition, usual class: inhibitors. P16066. HEK293 hNpr1 GloSensor cGMP, ANP-stimulated luminescence; calls by dose curve; note: nearly all actives have a fitted effect of over 60% in size
Target sequence (P16066 whole entry, looked up): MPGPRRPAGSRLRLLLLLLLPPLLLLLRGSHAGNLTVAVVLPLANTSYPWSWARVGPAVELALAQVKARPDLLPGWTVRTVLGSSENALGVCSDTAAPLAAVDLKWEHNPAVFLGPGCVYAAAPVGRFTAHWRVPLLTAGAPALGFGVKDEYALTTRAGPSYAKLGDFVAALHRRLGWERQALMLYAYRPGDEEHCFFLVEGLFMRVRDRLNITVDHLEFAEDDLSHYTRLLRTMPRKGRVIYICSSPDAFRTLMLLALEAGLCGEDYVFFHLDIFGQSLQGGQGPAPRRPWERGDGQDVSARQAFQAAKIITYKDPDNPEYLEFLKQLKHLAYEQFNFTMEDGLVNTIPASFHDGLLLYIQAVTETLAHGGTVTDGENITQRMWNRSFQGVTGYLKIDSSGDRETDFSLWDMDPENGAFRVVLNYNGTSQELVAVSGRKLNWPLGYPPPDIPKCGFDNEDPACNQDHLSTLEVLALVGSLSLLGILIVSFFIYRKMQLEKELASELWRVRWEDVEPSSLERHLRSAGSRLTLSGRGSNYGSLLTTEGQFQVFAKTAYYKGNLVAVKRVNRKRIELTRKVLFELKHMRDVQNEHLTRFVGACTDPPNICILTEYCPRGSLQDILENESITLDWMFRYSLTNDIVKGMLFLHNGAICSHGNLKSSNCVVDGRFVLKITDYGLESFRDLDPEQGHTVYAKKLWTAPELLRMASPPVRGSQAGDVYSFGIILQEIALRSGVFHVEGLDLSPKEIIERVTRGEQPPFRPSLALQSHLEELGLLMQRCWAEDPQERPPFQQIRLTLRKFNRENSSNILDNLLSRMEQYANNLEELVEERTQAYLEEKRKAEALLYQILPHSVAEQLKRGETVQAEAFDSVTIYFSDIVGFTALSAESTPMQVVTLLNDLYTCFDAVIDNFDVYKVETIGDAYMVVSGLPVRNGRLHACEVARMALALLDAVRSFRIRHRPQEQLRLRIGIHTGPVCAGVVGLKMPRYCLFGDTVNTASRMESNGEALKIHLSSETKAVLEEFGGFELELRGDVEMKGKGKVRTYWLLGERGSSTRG
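HEK293 cells stably expressing human Npr1 and cGMP GloSensor pGS-40F, loaded 2 h with 2% GloSensor reagent, given compound 30 min at room temperature. Luminescence read before and 20 min after 0.1 nM hNppA.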
Active calls of the source: *; i = inactive; ? = inconclusive; / = not tested or not shown; ! = repeats disagree; [ ] = remark or other dose. Unless noted, calls come from the whole dose curve; as a rule, active = well fitted curve in the direction sought with a large enough effect; inconclusive = small, poorly fitted or top-dose-only effect, or another doubt; inactive = no such curve, though single readings can be large; an effect the other way counts as inactive or inconclusive. % is set by controls: 0 for no effect and ±100 for the full control effect; potency is the fitted concentration of half-maximal effect.

SMILES	FLuc inh	GPT2 inh	HEK cytotox	NIH3T3 tox	hNpr1 antagonist
COc1ccc(Nc2cnc3ccc(-c4ccccc4)nn23)cc1OC	i	?	63µM*	?	-13%[70.6 µM]
Cc1noc(C)c1Cc1ccc(C(=O)N2CCC(C)(c3noc(-c4cccnc4)n3)CC2)o1	i	i	?	32µM*	-23%
COc1ccccc1Nc1ccnc(N2CCCC(C(=O)NC3CCOC3)C2)n1 (stereo not given)	/	3%	?	?	/
CC(=O)Nc1ccc(C(=O)NC[C@@H]2C=C(C)[C@H](CC(=O)NCCN3CCOCC3)C[C@H]2C(C)C)cc1	45µM*	?	-10%	2%	6%
COc1ccc(Nc2ccc3c(n2)CN(Cc2ccccc2C)C(=O)CO3)cc1	i	-18%[88.5 µM]	89µM*	79µM*	?
O=C(NCc1cc2n(n1)CCNC2)c1cc2c(s1)CCCCC2	32µM*	-12%	-2%	i	3%
COc1ccc2c(c1)cc(C(=O)N1Cc3[nH]cnc3CC1C(=O)O)n2C (stereo not given)	i	i[11.5 µM]	i	i	10%
O=C(c1ccncc1)N1CCC2(CC1)CC(N(C(=O)c1ccccc1)C1CC1)CCO2 (stereo not given)	i	i	-29%	-27%	-2%
Cn1cccc1CN1CCCC(C(=O)NCc2ccccc2)CCNC(=O)CC1 (stereo not given)	i	i	79µM*	?	0%
O=C(NCC(F)F)c1cc(-c2cccc(C(F)(F)F)c2)c2cccn2n1	/	-16%	35µM*	?	/
Cc1nn(CCC(=O)N[C@H]2CC[C@H]2NC2CCCCC2)c(C)c1C	i	-8%	-19%	?	4%
O=C(CC(c1ccccc1)c1ccccc1Cl)N(Cc1cccnc1)C1CC1 (stereo not given)	i	-5%	35µM*	?	-26%
Cc1nn(-c2ccccc2)c2c1C(C(C)C)N(C1CCN([S+](=O)([O-])c3c(C)noc3C)CC1)C2=O (stereo not given)	/	/	-3%	-16%	/
COCCOCc1nc(C2CCCCN2C(=O)Nc2cccc(C(F)(F)F)c2)no1 (stereo not given)	i	2%	?	-22%	1%
Cn1cccc1C(=O)N1CCC2(CC1)CN(Cc1ccccc1)CC2CO (stereo not given)	i	-5%	?	?	-8%
Cc1ccc(C(=O)N2CCC(n3cc(-c4nc(-c5ccccc5)no4)nn3)CC2)cc1	i	4%	?	-17%	-21%
O=C1CCN(S(=O)(=O)c2ccc3c(c2)CCC3)CCCC(c2nc(-c3cccnc3)no2)CCN1 (stereo not given)	i	-11%	35µM*	?	3%
CN(C)c1cccc(C(=O)Nc2ccc3ncnc(N4CCCCC4)c3c2)c1	i	5%	?	?	-17%
CNC(=O)C1CCCN1Cc1ccc(-c2cncnc2)cc1 (stereo not given)	/	i	-13%[172 µM]	-9%[138 µM]	/
COc1ccc(C)cc1NC(=O)Cn1nc2c(cc1=O)CCCCC2	i	4%	3%	-1%	2%
COCCn1c2c([n+](Cc3cnccn3)c1C)C(=O)c1ccccc1C2=O	/	0.15µM*	/	/	/
COc1cccc(NC(=O)c2ccc3c(c2)NC(C)(COc2ccc4[nH]ccc4c2)CO3)c1 (stereo not given)	i	-7%	25µM*	13µM*	-22%
Fc1cccc(-c2cnc([C@@H]3COCCN3Cc3ccc(Cl)cc3)[nH]2)c1	i	-16%[88.5 µM]	79µM*	?	?
CC1(NC(=O)C2CC2)CN(Cc2nc(-c3ccc(Oc4ccccc4)cc3)cs2)C1	?	-9%[88.5 µM]	35µM*	?	8.9µM*
O=C(Nc1ccc(Cl)cc1)N1CCCC(C(=O)N2CCC(c3nc4ncccc4[nH]3)CC2)C1 (stereo not given)	/	i	-21%	?	/
O=C(c1cccc2[nH]ccc12)N1CC(Oc2ccc(-c3nc(-c4ccccc4)no3)cc2)C1	16µM*	i	?	?	-27%
Cc1ccc(C)c(N2CCN(C(=O)c3cc4n(n3)CC(c3ccc(Cl)cc3)OC4)CC2)c1 (stereo not given)	i	i	45µM*	?	-20%
CC(C)C[C@@H]1N[C@H](C(=O)NC2CCC2)Cc2cn(CC3CC3)c3cccc1c23	i	-19%[88.5 µM]	56µM*	?	3%[70.6 µM]
O=C(NCCCc1ccccc1)c1n[nH]c2c1CN(C(=O)c1ccc(Cl)cc1)CC2	i	i	?	?	-20%
Cc1ccc(NC(=O)Nc2ccccc2)c(=O)n1CC(=O)NC1CCCCC1	i	i	-9%	-10%	0%

Source: PubChem (National Center for Advancing Translational Sciences (NCATS))
